According to PubChem BioAssay (NCI):
This is part of a sample that, as a whole, favours compounds with a hit. Of some 83,000 tested, about 20% had one in any assay.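 Step 1: grow cells in 96-well plates. Step 2: add test compound at a single concentration. Step 3: incubate 48 h. Step 4: record percent growth.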 Unmarked numbers belong to inactive results. The source made the active and inactive calls. The calls were made as follows: active = growth percent below 10; inactive = the rest.

test system: NCI-H460 lung; assay: NCI-60 one-dose screen, 48 h (100 = growth as untreated, 0 = no growth, -100 = all killed); settings: 10 µM

| Structure (SMILES) | growth |
| --- | --- |
| COc1ccc(-c2ccccc2)cc1C(=O)c1ccc(-c2ccccc2)cc1 | 88.9% |
| O=C1CC[C@@H](C(=O)N[C@H]2CSSC[C@@H](C(=O)N/C=C/c3ccc(O)cc3)NC(=O)[C@H](Cc3ccccc3)NC(=O)[C@@H]3CCCN3C(=O)[C@@H]3CCCN3C2=O)N1 | 102% |
| COc1ccc2nc(C)cc(Nc3ccc(Cl)cc3)c2c1 | 91.8% |
| CC(=O)OC1Oc2ccccc2-c2oc(=O)c(-c3cc(=O)oc4cc(O)ccc34)cc21 (stereo unspecified) | 93.8% |
| O=C(NCCc1nccs1)c1cnc2c(S)cccc2c1 | 0.683% (active) |
| COc1ccccc1Cn1cc2c(c1-c1ccccc1)CCc1cnoc1-2 | 10.7% |
| FC(F)(F)c1ccc(-c2cnc(Cl)nc2NC2CCCCCC2)cc1 | 25.8% |
| C[C@]12CC[C@H]3[C@@H](CCC4=CC(=O)CC[C@@]43C)[C@@H]1CC[C@@H]2c1csc(N)n1 | 42.4% |
| COc1ccc(COC(=O)CC(C)C)cc1 | 108% |
| CCOC(=O)c1cc2c(n1Cc1ccccc1)-c1oncc1CC2 | 19.6% |
| CCCCCCCCCCCCCCCCCBr | 106% |
| CS(=O)(=O)Nc1ccc([N+](=O)[O-])cc1Oc1ccccc1 | 102% |
| Oc1ccccc1-c1nnc(Cn2c(Cc3cccc4ccccc34)nc3ccccc32)o1 | 108% |
| O=NN(CC(=O)N/N=C/C=C\c1ccccc1)CC(=O)N/N=C/C=C/c1ccccc1 | 99.3% |
| O=C(OCc1ncc(-c2ccc(C(F)(F)F)cc2)c(NC2CCCCCC2)n1)c1c(F)c(F)c(F)c(F)c1F | 63.5% |
| Cc1cc(O)c(C2=NN(c3ccc(S(N)(=O)=O)cc3)C(c3ccc(N(C)C)cc3)C2)c(C)c1Cl (stereo unspecified) | 47.1% |
| C=CCNC(=S)NN | 99% |
| O=C(Nc1ccc(OS(=O)(=O)Cc2ccccc2)cc1)C12CC3CC(CC(C3)C1)C2 | 68.8% |
| Cc1cc(C(C)(C)CC(C)(C)C)ccc1OCCOCC[N+](C)(C)Cc1ccccc1 | -72.2% (active) |

| Structure (SMILES) | growth |
| --- | --- |
| Oc1cc(O)c(Br)cc1Br | 108% |
| C/C(=N/NC(=O)c1sc(=S)n(C)c1N)c1cc2cc(Cl)ccc2o1 | 89% |
| CCOC(=O)CSC(=S)SCC(=O)OCC | 107% |
| Cc1c(C(=O)N[C@H](CO)Cc2ccccc2)[nH]c2ccc(Cl)cc2c1=O | 106% |
| Cc1ccc2c(c1)-c1cc(C)nn1-c1ccc(C#N)cc1O2 | 60.5% |
| CCOC(=O)c1cc(-c2ccccc2)nc(N)n1 | 104% |
| COc1cccc2c1O/C(=C\c1ccc([N+](=O)[O-])s1)C2=O | 70.9% |
| CCN(CC)CC(O)CNc1ccnc2cc(Cl)c(Cl)cc12 (stereo unspecified) | 100% |
| N#C/C(=C\N1C(=O)/C(=C/c2cccc([N+](=O)[O-])c2)SC1=S)c1nc2ccccc2s1 | 94.7% |
| COc1cc(/C=C/C(=O)c2cc(-c3ccccc3)ccc2O)cc(OC)c1OC | 67.6% |
| Cc1cccc2c(Nc3ccc(NS(C)(=O)=O)cc3)c3ccc([N+](=O)[O-])cc3nc12 | -34.6% (active) |
| COc1ccc(/C=C2\SC(=S)N(CCCN3CCOCC3)C2=O)c(OC)c1 | 105% |
| Oc1ccc(/C=N\Nc2ccccn2)c(O)c1 | 3.15% (active) |
| O=C(NCCCl)c1cc(Cl)cc(Cl)c1 | 113% |
| O=S(=O)(NCCO)c1ccc(OCCOc2ccc(S(=O)(=O)NCCO)cc2)cc1 | 111% |
| CCCCCCCCCCCCc1ccc(C(=O)/C=C/C(=O)O)cc1 | 94.2% |
| CCOC(=O)/C(C#N)=C(/C)C1CC1 | 104% |
| O=C1CC(c2cccc(-c3cccnc3)c2)=Nc2ccc(Br)cc2N1 | 24.3% |
| COc1cc(NS(C)(=O)=O)ccc1Nc1c2ccc(Cl)cc2nc2c(OC)cccc12 | -46.9% (active) |

test system: HOP-92 NSCLC; assay: as above; settings: 10 µM

| Structure (SMILES) | growth |
| --- | --- |
| COc1ccc(-c2ccccc2)cc1C(=O)c1ccc(-c2ccccc2)cc1 | 88.4% |
| O=C1CC[C@@H](C(=O)N[C@H]2CSSC[C@@H](C(=O)N/C=C/c3ccc(O)cc3)NC(=O)[C@H](Cc3ccccc3)NC(=O)[C@@H]3CCCN3C(=O)[C@@H]3CCCN3C2=O)N1 | 99.2% |
| COc1ccc2nc(C)cc(Nc3ccc(Cl)cc3)c2c1 | 156% |
| CC(=O)OC1Oc2ccccc2-c2oc(=O)c(-c3cc(=O)oc4cc(O)ccc34)cc21 (stereo unspecified) | 44.8% |
| O=C(NCCc1nccs1)c1cnc2c(S)cccc2c1 | 54.5% |
| COc1ccccc1Cn1cc2c(c1-c1ccccc1)CCc1cnoc1-2 | 53.1% |
| FC(F)(F)c1ccc(-c2cnc(Cl)nc2NC2CCCCCC2)cc1 | -28.4% (active) |
| C[C@]12CC[C@H]3[C@@H](CCC4=CC(=O)CC[C@@]43C)[C@@H]1CC[C@@H]2c1csc(N)n1 | 65.4% |
| COc1ccc(COC(=O)CC(C)C)cc1 | 99% |
| CCOC(=O)c1cc2c(n1Cc1ccccc1)-c1oncc1CC2 | 75.6% |
| CCCCCCCCCCCCCCCCCBr | 98.8% |
| CS(=O)(=O)Nc1ccc([N+](=O)[O-])cc1Oc1ccccc1 | 51.8% |
| Oc1ccccc1-c1nnc(Cn2c(Cc3cccc4ccccc34)nc3ccccc32)o1 | 78.3% |
| O=NN(CC(=O)N/N=C/C=C\c1ccccc1)CC(=O)N/N=C/C=C/c1ccccc1 | 60.6% |
| O=C(OCc1ncc(-c2ccc(C(F)(F)F)cc2)c(NC2CCCCCC2)n1)c1c(F)c(F)c(F)c(F)c1F | 6.29% (active) |
| Cc1cc(O)c(C2=NN(c3ccc(S(N)(=O)=O)cc3)C(c3ccc(N(C)C)cc3)C2)c(C)c1Cl (stereo unspecified) | 45.5% |
| C=CCNC(=S)NN | 84.6% |
| O=C(Nc1ccc(OS(=O)(=O)Cc2ccccc2)cc1)C12CC3CC(CC(C3)C1)C2 | 59.9% |
| Cc1cc(C(C)(C)CC(C)(C)C)ccc1OCCOCC[N+](C)(C)Cc1ccccc1 | -72.5% (active) |

| Structure (SMILES) | growth |
| --- | --- |
| Oc1cc(O)c(Br)cc1Br | 85.4% |
| C/C(=N/NC(=O)c1sc(=S)n(C)c1N)c1cc2cc(Cl)ccc2o1 | 114% |
| CCOC(=O)CSC(=S)SCC(=O)OCC | 108% |
| Cc1c(C(=O)N[C@H](CO)Cc2ccccc2)[nH]c2ccc(Cl)cc2c1=O | 94.7% |
| Cc1ccc2c(c1)-c1cc(C)nn1-c1ccc(C#N)cc1O2 | 69.1% |
| CCOC(=O)c1cc(-c2ccccc2)nc(N)n1 | 78.1% |
| COc1cccc2c1O/C(=C\c1ccc([N+](=O)[O-])s1)C2=O | 14.6% |
| CCN(CC)CC(O)CNc1ccnc2cc(Cl)c(Cl)cc12 (stereo unspecified) | 53.4% |
| N#C/C(=C\N1C(=O)/C(=C/c2cccc([N+](=O)[O-])c2)SC1=S)c1nc2ccccc2s1 | 8.99% (active) |
| COc1cc(/C=C/C(=O)c2cc(-c3ccccc3)ccc2O)cc(OC)c1OC | 61.3% |
| Cc1cccc2c(Nc3ccc(NS(C)(=O)=O)cc3)c3ccc([N+](=O)[O-])cc3nc12 | -16.7% (active) |
| COc1ccc(/C=C2\SC(=S)N(CCCN3CCOCC3)C2=O)c(OC)c1 | 87.1% |
| Oc1ccc(/C=N\Nc2ccccn2)c(O)c1 | 38.1% |
| O=C(NCCCl)c1cc(Cl)cc(Cl)c1 | 109% |
| O=S(=O)(NCCO)c1ccc(OCCOc2ccc(S(=O)(=O)NCCO)cc2)cc1 | 81.1% |
| CCCCCCCCCCCCc1ccc(C(=O)/C=C/C(=O)O)cc1 | 46.4% |
| CCOC(=O)/C(C#N)=C(/C)C1CC1 | 86% |
| O=C1CC(c2cccc(-c3cccnc3)c2)=Nc2ccc(Br)cc2N1 | 23.5% |
| COc1cc(NS(C)(=O)=O)ccc1Nc1c2ccc(Cl)cc2nc2c(OC)cccc12 | 14.5% |
